Data on 39 compounds can be found in the supplement of paper PMC10127200.

Counter-ions that a name gives are not always drawn.

The subject of this experiment is HEPG2. Nature of the experiment: Euclidean distance of Cell Painting phenotypic profile (signed KS, 77 features) to DMSO centroid (dimensionless distance); 5 or 10 uM (library dependent); higher = stronger phenotypic change vs DMSO (phenoactivity). The note with it: 48 h. Put shortly: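 Harmony extracted 77 features from 20X confocal images (9 fields/well) of stained cells, scoring each as a signed Kolmogorov-Smirnov statistic against same-plate vehicle wells. The cells, five cancer lines and a healthy fibroblast line, had received library compounds for 48 h at 10 or 5 uM depending on library, with 0.1% DMSO final. Phenoactivity is the Euclidean distance from each plate-position-corrected, correlation-weighted, top-dose replicate-averaged profile to the median vehicle profile.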
The compound `O=c1cc(-c2ccc(O)cc2)oc2cc(O)cc(O)c12` [Apigenin] returned an Euclidean distance of 1.73. The same measure for `CC(C)NCC(O)COc1cccc2[nH]ccc12` (centres undefined) [Pindolol]: 0.588. For `COC(=O)C1=C(C)NC(C)=C(C(=O)OC2CCCN(Cc3ccccc3)C2)C1c1cccc([N+](=O)[O-])c1` (centres undefined) [Benidipine HCl] the value was 0.713. The same measure for `CCc1cc(/C(C)=N/OCc2ccc(C3CCCCC3)c(C(F)(F)F)c2)ccc1CN1CC(C(=O)O)C1` [BAF312 (Siponimod)]: 0.538; for `O=C(O)c1cccnc1` [Nicotinic Acid]: 1.92; for `CC(=O)c1ccc(S(=O)(=O)NC(=O)NC2CCCCC2)cc1` [Acetohexamide]: 0.469.

`CCOC(=O)[C@H](CCc1ccccc1)N[C@@H](C)C(=O)N1CCC[C@H]1C(=O)O` [Enalapril Maleate] displayed an Euclidean distance of 0.78.

In turn, `C[C@H]1C[C@H]2[C@@H]3CCC4=CC(=O)C=C[C@]4(C)[C@@]3(F)[C@@H](O)C[C@]2(C)[C@@]1(O)C(=O)CO` [Betamethasone] displayed an Euclidean distance of 0.663.

In the case of `O=c1ccc2ccccc2o1` [Coumarin], the Euclidean distance was determined as 0.824.

In the case of `O=C(NC(Cc1cc(=O)[nH]c2ccccc12)C(=O)O)c1ccc(Cl)cc1` (centres undefined) [Rebamipide], the Euclidean distance came to 1.97. For `COc1ccccc1N1CCN(CC(O)COc2cccc3ccccc23)CC1` (centres undefined) [Naftopidil] the value was 0.934; for `CCC[C@@H]1C[C@@H](C(=O)N[C@@H]([C@H]2O[C@H](SC)[C@H](OP(=O)(O)O)[C@@H](O)[C@H]2O)[C@H](C)Cl)N(C)C1` [Clindamycin Phosphate], 0.808; for `N[C@@H](Cc1c[nH]c2ccccc12)C(=O)O` [L-Tryptophan], 0.851. Compound `Nc1ccc(C(=O)O)c(O)c1` [4-Aminosalicylic acid] showed an Euclidean distance of 0.517. Compound `Cc1cc(C)nc(NS(=O)(=O)c2ccc(N)cc2)n1` [Sulfamethazine Sodium Salt] came in with an Euclidean distance of 0.494. For `Cc1ccc(C(C)C)c(O)c1` [Thymol] the value was 0.572; for `NC(=O)c1cccc(-c2cccc(OC(=O)NC3CCCCC3)c2)c1`, 1.61. Turning to `O=S(=O)(c1ccccc1)c1cnc2c(N3CCNCC3)cccc2c1`, the Euclidean distance amounted to 1.94. For `COc1cc(C(=O)O)ccc1NC(=O)[C@@H]1N[C@@H](CC(C)(C)C)[C@](C#N)(c2ccc(Cl)cc2F)[C@H]1c1cccc(Cl)c1F` [Idasanutlin (RG-7388)] the value was 1.15. For `O=c1cc(-c2ccccc2)oc2cc(O)cc(O)c12` [Chrysin] the value was 1.37.

`C[C@@H](O[C@H]1OCCN(Cc2n[nH]c(=O)[nH]2)[C@H]1c1ccc(F)cc1)c1cc(C(F)(F)F)cc(C(F)(F)F)c1` [Aprepitant] showed an Euclidean distance of 1.43. Turning to `c1cnc2cc3c(cc2n1)[C@@H]1CNC[C@H]3C1` [Varenicline Tartrate], the Euclidean distance was determined as 0.459. The compound `Oc1c(Cl)cc(Cl)cc1Sc1cc(Cl)cc(Cl)c1O` [Bithionol] registered an Euclidean distance of 1.02.

Take `C[N+](C)(C)CCOC(N)=O` [Carbachol]: the Euclidean distance stood at 0.696. For `Nc1ncnc2c1c(-c1cnc3[nH]ccc3c1)nn2C1CCCC1` the value was 4.53. The same measure for `NC(=O)NCCC[C@H](N)C(=O)O` [L-Citrulline]: 1.27. The same measure for `CN(C)CCCN1c2ccccc2CCc2ccccc21` [Imipramine HCl]: 1.13; for `CCn1c(=O)c2c(nc(/C=C/c3ccc(OC)c(OC)c3)n2C)n(CC)c1=O` [Istradefylline]: 0.77; for `CCNC(=O)CC[C@H](N)C(=O)O` [L-Theanine]: 1.4. `NCCCC[C@H](N[C@@H](CCc1ccccc1)C(=O)O)C(=O)N1CCC[C@H]1C(=O)O` [Lisinopril dihydrate]: the Euclidean distance was found to be 0.746. Compound `CN(C)CCOC(c1ccccc1)c1ccccc1.Cn1c(=O)c2[nH]c(Cl)nc2n(C)c1=O` [Dimenhydrinate] returned an Euclidean distance of 0.581. For `CC1=C(C(=O)OC(C)C)C(c2cccc([N+](=O)[O-])c2)C(C(=O)OC2CN(C(c3ccccc3)c3ccccc3)C2)=C(N)N1` (centres undefined) [Azelnidipine] the value was 1.44. For `COC1CCN(C(=O)c2cc(Cc3n[nH]c(=O)c4ccccc34)ccc2F)CC1`, the Euclidean distance was determined as 1.36.

Compound `CCN(CC)CCNC(=O)c1ccc(N)cc1` [Procainamide HCl] came in with an Euclidean distance of 0.326. In the case of `c1ccc2c(Oc3nc(Nc4ccc(N5CCOCC5)cc4)c4ncn(C5CCCCC5)c4n3)cccc2c1` [Purmorphamine], the Euclidean distance came to 1.17. The same measure for `Cc1nc(C#Cc2ccnc(Cl)c2)c(C)n1-c1ccc(OC(F)(F)F)cc1`: 0.904.

`O=C1[C@H](CC[C@H](O)c2ccc(F)cc2)[C@@H](c2ccc(O)cc2)N1c1ccc(F)cc1` [Ezetimibe] displayed an Euclidean distance of 2.26.

For `CC1(C)S[C@@H]2[C@H](NC(=O)[C@H](N)c3ccccc3)C(=O)N2[C@H]1C(=O)O` [Ampicillin Trihydrate], the Euclidean distance stood at 0.667.

Take `Cc1ccc(Sc2cncc3sc(C(N)=O)cc23)cc1`: the Euclidean distance amounted to 1.24.
